# Measurements published in PubChem BioAssay (EPA / NIEHS).
# Records with an inconclusive call do not appear. The source made the active and inactive calls. How the source made its calls, unless noted: active means hit-call score of the fitted dose curve at least 0.9, where 1 is the maximum; inactive means score below 0.9.
# Assay: CCTE_Harrill_HTTr_CellCount_MCF7: CCTE's Cell Proliferation Assessment for the High-Throughput Transcriptomics (HTTr) Platform, Harrill Lab (AID 2284012; active means hit-call score of the fitted dose curve at least 0.9, where 1 is the maximum;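 further: cells exposed to compound for six hours; intended direction is loss of nuclei count meaning fewer cells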)
# Outline: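 Cell count from high-content imaging of Hoechst-labeled nuclei serves as viability/growth readout. Chemicals were applied to MCF-7 cells in eight concentrations for six hours, with fitting in both directions relative to DMSO.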
Structure (SMILES),outcome,AC50
CCN(CC)CCNc1ccc(CNC=O)c2sc3ccc(OC)cc3c(=O)c12,inactive,–
Oc1cc2ccccc2c2ccccc12,inactive,–
OC1CCCCC1,inactive,–
CCCCC(CC)COC(=O)CCCCC(=O)OCc1ccccc1 (stereo not given),inactive,–
CCCCCCCCCCCCN1CCCC1=O,inactive,–
OC1CCC(C2CCCCC2)CC1 (stereo not given),inactive,–
COc1cc(CCC(=O)CC(=O)CCc2ccc(O)c(OC)c2)ccc1O,inactive,–
CC(C)(C)c1cccc(C(C)(C)C)c1O,inactive,–
CN1CCN(c2ccccc2/C=C2\SCCN(c3ccc(Cl)c(Cl)c3)C2=O)CC1,–,77.1 µM (active)
CC1=C(/C=C/C(C)=C/C=C/C(C)=C/C(=O)O)C(C)(C)CCC1,inactive,–
CCCOC(=O)c1ccc(O)cc1,inactive,–
CC[C@H](C)[C@@H](C(=O)O)n1sc2ccccc2c1=O,inactive,–
Cc1cc(C)c(O)c(C)c1,inactive,–
CCCCOCCO,inactive,–
O=C(OCCOCCOC(=O)c1ccccc1)c1ccccc1,inactive,–
C#C[C@]1(O)CC[C@H]2[C@@H]3CCC4=CC(=O)CC[C@@H]4[C@H]3CC[C@@]21C,inactive,–
C[C@@H]1C[C@H]2[C@@H]3CCC4=CC(=O)C=C[C@]4(C)[C@@]3(F)[C@@H](O)C[C@]2(C)[C@@]1(O)C(=O)COP(=O)(O)O,inactive,–
C=C(C)C(=O)OCCC(F)(F)C(F)(F)C(F)(F)C(F)(F)C(F)(F)C(F)(F)F,inactive,–
CCCCCCCCOC(=O)CCCCCCCCC(=O)OCCCCCCCC,inactive,–
CCCCCCC(=O)O,inactive,–
O=C(/C=C/c1ccc(O)cc1)CC(=O)/C=C/c1ccc(O)cc1,inactive,–
COCC(C)OCC(C)O (stereo not given),inactive,–
COC(=O)CCCCC(=O)OC,inactive,–

# Assay: CCTE_Shafer_MEA_acute_burst_duration_mean: CCTE's Neural Acute Assay for Mean Burst Duration, Shafer Lab (AID 2284014);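 further: hits are decreases in mean burst duration relative to DMSO controls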
# Outline: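 Acute exposure of mature rat cortical networks (DIV 13 or 15) grown on microelectrode arrays to 0.03-40 uM compound. Mean burst duration compared with the 40-min pre-dose baseline over a 40-min post-dose recording at 37 C.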
Structure (SMILES),outcome,AC50
Oc1cc2ccccc2c2ccccc12,inactive,–
CCCCCCCCCCCCc1ccccc1S(=O)(=O)O,inactive,–
CCCCCCCCCCCCN1CCCC1=O,inactive,–
OC1CCC(C2CCCCC2)CC1 (stereo not given),inactive,–
CN1CCN(c2ccccc2/C=C2\SCCN(c3ccc(Cl)c(Cl)c3)C2=O)CC1,–,32 µM (active)
OCCC(F)(F)C(F)(F)C(F)(F)C(F)(F)C(F)(F)C(F)(F)C(F)(F)C(F)(F)F,inactive,–

# Assay: CCTE_Shafer_MEA_acute_per_burst_spike_number_mean: CCTE's Neural Acute Assay for Average Number of Spikes Per Burst, Shafer Lab (AID 2284015);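 further: hits are decreases in mean spikes per burst versus baseline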
# Outline: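 Percent change in mean spikes per single-electrode burst is compared between a 40 min baseline and a 40 min recording with compound (0.03-40 uM). Cultures were rat cortical neurons on MEA plates at DIV 13 or 15, recorded at 37 C, with DMSO as the negative control.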
row,Structure (SMILES),outcome
1,Oc1cc2ccccc2c2ccccc12,inactive
2,CCCCCCCCCCCCc1ccccc1S(=O)(=O)O,inactive
3,CCCCCCCCCCCCN1CCCC1=O,inactive
4,OC1CCC(C2CCCCC2)CC1 (stereo not given),inactive
5,CN1CCN(c2ccccc2/C=C2\SCCN(c3ccc(Cl)c(Cl)c3)C2=O)CC1,inactive
6,OCCC(F)(F)C(F)(F)C(F)(F)C(F)(F)C(F)(F)C(F)(F)C(F)(F)C(F)(F)F,inactive

# Assay: CCTE_Shafer_MEA_acute_interburst_interval_mean: CCTE's Neural Acute Assay for Mean Interburst Interval, Shafer Lab (AID 2284016);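 further: percent change of mean interburst interval versus each well's own pre-dose baseline; curves fitted for decrease in interburst interval relative to DMSO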
# Outline: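 Percent change in mean single-electrode interburst interval was calculated per well from 40 min recordings before and after compound (0.03-40 uM). Recordings were made at 37 C on rat cortical cultures at DIV 13 or 15, with spikes detected at 8x rms threshold.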
row,Structure (SMILES),outcome
1,Oc1cc2ccccc2c2ccccc12,inactive
2,CCCCCCCCCCCCc1ccccc1S(=O)(=O)O,inactive
3,CCCCCCCCCCCCN1CCCC1=O,inactive
4,OC1CCC(C2CCCCC2)CC1 (stereo not given),inactive
5,CN1CCN(c2ccccc2/C=C2\SCCN(c3ccc(Cl)c(Cl)c3)C2=O)CC1,inactive
6,OCCC(F)(F)C(F)(F)C(F)(F)C(F)(F)C(F)(F)C(F)(F)C(F)(F)C(F)(F)F,inactive

# Assay: CCTE_Shafer_MEA_acute_burst_percentage_mean: CCTE's Neural Acute Assay for Percentage of Spikes in a Burst, Shafer Lab (AID 2284017);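 on AC50: curve fitted for loss of signal so potency reflects decreased burst percentage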
# Outline: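 Well-level mean burst percentage from a 40-min recording after compound (0.03-40 uM) expressed as percent change from a 40-min baseline at 37C. Cultures: primary rat cortical neurons on MEA, dosed on DIV 13 or 15; fitted downward relative to DMSO.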
Structure (SMILES),outcome,AC50
Oc1cc2ccccc2c2ccccc12,inactive,–
CCCCCCCCCCCCc1ccccc1S(=O)(=O)O,inactive,–
CCCCCCCCCCCCN1CCCC1=O,inactive,–
OC1CCC(C2CCCCC2)CC1 (stereo not given),–,27.3 µM (active)
CN1CCN(c2ccccc2/C=C2\SCCN(c3ccc(Cl)c(Cl)c3)C2=O)CC1,–,0.128 µM (active)
OCCC(F)(F)C(F)(F)C(F)(F)C(F)(F)C(F)(F)C(F)(F)C(F)(F)C(F)(F)F,inactive,–

# Assay: CCTE_Shafer_MEA_acute_burst_percentage_std: CCTE's Neural Acute Assay for Standard Deviation of Burst Percentage, Shafer Lab (AID 2284018);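 further: fitted in the negative direction so actives lower burst percentage SD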
# Outline: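 Primary rat cortical neurons on 16-electrode MEA wells were recorded 40 min at baseline (DIV 13 or 15), then 40 min after compound (0.03-40 uM), at 37 C. Well value is SD across electrodes of spikes-in-bursts/total spikes; endpoint is percent change, DMSO-referenced.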
row,Structure (SMILES),outcome
1,Oc1cc2ccccc2c2ccccc12,inactive
2,CCCCCCCCCCCCc1ccccc1S(=O)(=O)O,inactive
3,CCCCCCCCCCCCN1CCCC1=O,inactive
4,OC1CCC(C2CCCCC2)CC1 (stereo not given),inactive
5,CN1CCN(c2ccccc2/C=C2\SCCN(c3ccc(Cl)c(Cl)c3)C2=O)CC1,inactive
6,OCCC(F)(F)C(F)(F)C(F)(F)C(F)(F)C(F)(F)C(F)(F)C(F)(F)C(F)(F)F,inactive

# Assay: CCTE_Shafer_MEA_acute_per_network_burst_spike_number_mean: CCTE's Neural Acute Assay for Average Number of Spikes in a Network Burst, Shafer Lab (AID 2284019);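 on AC50: curve fitted for loss of signal so actives reduce spikes per network burst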
# Outline: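 Acute exposure of rat primary cortical networks (DIV 13/15) on MEAs; adaptive spike detection at 8x rms noise, 37 C. Percent change in spikes per network burst after 40 min with compound (0.03-40 uM), negative direction vs DMSO.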
Structure (SMILES),outcome,AC50
Oc1cc2ccccc2c2ccccc12,inactive,–
CCCCCCCCCCCCc1ccccc1S(=O)(=O)O,inactive,–
CCCCCCCCCCCCN1CCCC1=O,inactive,–
OC1CCC(C2CCCCC2)CC1 (stereo not given),inactive,–
CN1CCN(c2ccccc2/C=C2\SCCN(c3ccc(Cl)c(Cl)c3)C2=O)CC1,–,0.207 µM (active)
OCCC(F)(F)C(F)(F)C(F)(F)C(F)(F)C(F)(F)C(F)(F)C(F)(F)C(F)(F)F,inactive,–

# Assay: CCTE_Shafer_MEA_acute_per_network_burst_electrodes_number_mean: CCTE's Neural Acute Assay for Mean Number of Electrodes in a Network Burst, Shafer Lab (AID 2284021);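 further: curves fitted for decreases only so hits reduce electrodes per burst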
# Outline: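 Percent change from baseline in average electrode count per network burst, rat cortical cultures on 48-well MEAs; 40-min recordings each side of exposure, DIV 13 or 15; threshold 8x rms noise; DMSO as negative control.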
row,Structure (SMILES),outcome
1,Oc1cc2ccccc2c2ccccc12,inactive
2,CCCCCCCCCCCCc1ccccc1S(=O)(=O)O,inactive
3,CCCCCCCCCCCCN1CCCC1=O,inactive
4,OC1CCC(C2CCCCC2)CC1 (stereo not given),inactive
5,CN1CCN(c2ccccc2/C=C2\SCCN(c3ccc(Cl)c(Cl)c3)C2=O)CC1,inactive
6,OCCC(F)(F)C(F)(F)C(F)(F)C(F)(F)C(F)(F)C(F)(F)C(F)(F)C(F)(F)F,inactive
